Values joined by “and” are separate entries in the source; they are usually repeats but may differ in a detail not shown here. Equal values may be shown once. Compounds without any hit were thinned out: in the full panel of roughly 83,000, 20% have a hit.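 96-well plates, one dose, 48 hours. Percent growth reported; active if below 10.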 A number with no mark means an inactive call. Active and inactive are the calls of the source.
The compounds below were run on HL-60(TB) leukemia (assay: NCI-60 one-dose screen, 48 h (100 = growth as untreated, 0 = no growth, -100 = all killed)). Settings: 10 µM unless noted.
`COc1ccc(/C=C/c2nc3ccccc3c(=O)n2CC(=O)Nc2ccccc2)cc1` gave a growth of 94.1%. For `O=C(c1ccc([N+](=O)[O-])c([N+](=O)[O-])c1O)n1[nH]c(=O)c2ccccc2c1=O`, the growth was 44.6%. Compound `O=C1CC(Sc2n[nH]c(-c3ccncc3)n2)C(=O)N1c1ccc(Br)cc1` (stereo not given) has a growth of 101%. For `C=C1CCC2C3(C)COC(c4cc(F)cc(F)c4)OC3CCC2(C)C1C/C=C1/C(=O)OCC1O` (stereo not given), the growth was -9.61% (active). In the case of `Cc1ccc([N+](=O)[O-])c(C(=O)Nc2ccc(-c3ccc4c(c3)NC(=O)/C4=C\c3ccc[nH]3)cc2)c1`, the growth is reported as 49.5%. For `COc1ccc2c(c1)N=c1c-2cc2c(O)[nH]c(=S)n2c1=O`, the growth was -13.3% (active). With `COc1ccc(-c2nc3cc(C)ccc3n2CC(=O)N=Nc2c(O)[nH]c3ccc(Br)cc23)cc1` the growth was 39.4%. `Cc1cc(C)cc(C(=O)Nc2cccc(-c3cn(-c4ccc(S(N)(=O)=O)cc4)nn3)c2)c1` gave a growth of 75.8%. Compound `COc1ccc(-c2c(Nn3cnnn3)no[n+]2[O-])cc1` has a growth of 38.8%. Compound `COc1cc2oc(-c3cccc(C(=O)Nc4ccc(Cl)cc4)c3)cc(=O)c2c(OCCNC(=O)[C@H](CCC(=O)OC(C)(C)C)NC(=O)OC(C)(C)C)c1OC` has a growth of 101%. Work on `COc1cc(-c2ccc(/C=N/NC(=O)c3[nH]c4ccc(Br)cc4c3-c3ccccc3)o2)cc(OC)c1OC` yielded a growth of 99.3%. `C[C@@H]1CN(c2ccc3ncc(C#Cc4cncc(C(=O)Nc5ccc(CN6CCN(C)CC6)c(C(F)(F)F)c5)c4)n3n2)C[C@@H](C)O1` was tested, and the growth was -53.6% (active). For `CN(C)c1ccnc(CNCCSC2(c3ccc(C(F)(F)F)cc3)c3ccccc3CCc3ccccc32)c1`, the growth was -41.9% (active). In the case of `O=C(CSc1nnc(-c2ccc3nc(-c4ccccc4)[nH]c3c2)o1)Nc1ccc(Br)cc1`, the growth is reported as 51.3%. `CCN(CC)C(=O)N/C(N)=N/c1nc2ccccc2s1` showed a growth of 52.1%. With `CC(C)(C)c1ccc(OCc2nc3ccccc3n2-c2cccc(N)c2)cc1` the growth was 67.8% and 98.6%. Compound `N#Cc1c(-c2ccc(F)cc2)nc(SCc2ccc(F)cc2)nc1N1CCOCC1` has a growth of 85%. `CCOc1ccc(C(=O)NC(=S)Nc2ccc(S(N)(=O)=O)cc2)cc1` was tested, and the growth was 103% [100 µM]. For `CC1(C)CC(=O)C2=C(C1)OC(N)=C(c1nc3ccccc3[nH]1)C2c1ccc(Cl)cc1` (stereo not given), the growth was 22% and 106%. For `COc1ccc(-c2nc3cc(C)ccc3n2CC(=O)N=Nc2c(O)[nH]c3ccc(Cl)cc23)cc1`, the growth was 41.1%. In the case of `COc1cc2cc(C(=O)N3C[C@@H](CCl)c4c3cc(OC(=O)N(CCC(=O)N3CCN(C)CC3)[C@H]3CCSSC3)c3ccccc43)[nH]c2c(OC)c1OC`, the growth is reported as -34.5% (active). `Cc1ccc(-n2c(-c3cc4ccccc4nc3Cl)noc2=O)cc1` was tested, and the growth was 85.1%. In the case of `COc1cc2c3c(n(CCCNCCO)c(=O)c2cc1OC)-c1nc2c(cc1C3=O)OCO2`, the growth is reported as 38.3%. For `Cn1cc(-c2cc3nc(-c4c[nH]c5ccc(Cl)cc45)cc(N)n3n2)c2ccccc21`, the growth was -34.2% (active). Compound `O=C(CSc1nc2sc3c(c2c(=O)n1-c1ccc(Cl)cc1)CCCC3)NNC(=O)c1ccc(Br)cc1` has a growth of 91.1%. For `O=c1c2ccccc2nc(COc2ccccc2)n1/N=C/c1ccc(F)cc1`, the growth was 94.8%. Work on `COc1ccc(N=Nc2c(N)nn3c(-c4cc5ccccc5oc4=O)ccnc23)cc1` yielded a growth of 73.9%. With `C#CCOc1cc(N(CC)CC)ccc1C(C(=O)NC(C)(C)C)N(C(=O)C1CCc2cc(F)ccc2O1)c1ccccc1Br` (stereo not given) the growth was 21.7%. In the case of `CCOc1ccccc1NC(=O)N/C(N)=N/c1nc2ccccc2s1`, the growth is reported as -23.4% (active). With `CCN(CC)c1ccnc(CNCCSC(c2ccccc2)(c2ccccc2)c2ccc(OC)cc2)c1` the growth was -34.3% (active). Work on `COc1cc2c(c(OC)c1OC)C(=O)CC(c1cccc(NC(=O)[C@@H](N)CC(C)C)c1)O2` (stereo not given in full) yielded a growth of 96.6%. In the case of `COc1ccc(OC)c(-n2cc(C#N)c(N)c2C(=O)c2ccc(Cl)cc2Cl)c1`, the growth is reported as 2.46% (active). `COc1ccc(C2c3sc4ccc(C)cc4c3Oc3nc[nH]c(=O)c32)cc1` (stereo not given) was tested, and the growth was 85.2%. `Cc1ccc(S(=O)(=O)c2nc(S(=O)(=O)c3ccc(C)cc3)c(N3CCN(C)CC3)s2)cc1` showed a growth of 17.8%. `Cc1ccc2nc(COc3ccc(C(=O)NNC(=S)NC(=O)c4ccccc4)cc3)[nH]c2c1` was tested, and the growth was 70.7%. With `Nc1n[nH]c2cccc(C#Cc3cccc(NC(=O)Nc4cc(C(F)(F)F)cc(C(F)(F)F)c4)c3)c12` the growth was -9.4% (active). In the case of `COc1c(F)ccc(C(=O)Nc2ccc3nc(NC(=O)C4CCCN(S(=O)(=O)c5cccc(C(F)(F)F)c5)C4)sc3c2)c1F` (stereo not given), the growth is reported as 72.1%. Compound `CNS(=O)(=O)c1ccc(Nc2ccc(C(F)(F)F)cc2)c(-c2cn(C)cn2)c1` has a growth of 48%. In the case of `O=C(N/N=C/c1occc1Br)c1[nH]c2ccc(Br)cc2c1-c1ccccc1`, the growth is reported as -34.2% (active). In the case of `O=C(CN1CCN(c2ncnc3c2cnn3-c2ccccc2)CC1)Nc1ccc(Br)cc1`, the growth is reported as 64.3%.

— PubChem BioAssay (NCI)
